From article PMC11006913

How the values were obtained:
Experiment in all cases: PBM; 200 nM protein, PBS
Details in all cases: dsDNA, one strand shown
HESX1 [1] = target: HESX1 (Homo sapiens, UniProt Q9UBX0 95-180, R165K)
HESX1 [2] = target: HESX1 (Homo sapiens, UniProt Q9UBX0 95-180)
HESX1 [3] = target: HESX1 (Homo sapiens, UniProt Q9UBX0 95-180, R109Q)
HESX1 [4] = target: HESX1 (Homo sapiens, UniProt Q9UBX0 95-180, P111T)
ALX1 [5] = target: ALX1 (Homo sapiens, UniProt Q15699 118-204, L144V)
ALX1 [6] = target: ALX1 (Homo sapiens, UniProt Q15699 118-204, L144R)
HESX1 [7] = target: HESX1 (Homo sapiens, UniProt Q9UBX0 95-180, F115L)
ALX1 [8] = target: ALX1 (Homo sapiens, UniProt Q15699 118-204)
PROP1 [9] = target: PROP1 (Homo sapiens, UniProt O75360 56-141)
PROP1 [10] = target: PROP1 (Homo sapiens, UniProt O75360 56-141, R99H)
PROP1 [11] = target: PROP1 (Homo sapiens, UniProt O75360 56-141, F88S)
MSX2 [12] = target: MSX2 (Homo sapiens, UniProt P35548 130-214, R199I)
MSX2 [13] = target: MSX2 (Homo sapiens, UniProt P35548 130-214)
MSX2 [14] = target: MSX2 (Homo sapiens, UniProt P35548 130-214, F161Y)
ALX3 [15] = target: ALX3 (Homo sapiens, UniProt O95076 139-225, L168Q)
ALX3 [16] = target: ALX3 (Homo sapiens, UniProt O95076 139-225, L168V)
ALX3 (Homo sapiens, UniProt O95076 139-225, L168V), sequence (O95076 139-225 L168V): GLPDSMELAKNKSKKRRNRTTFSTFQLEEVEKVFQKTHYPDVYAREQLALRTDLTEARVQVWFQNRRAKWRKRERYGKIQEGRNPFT

PROP1 (Homo sapiens, UniProt O75360 56-141, F88S), sequence (O75360 56-141 F88S): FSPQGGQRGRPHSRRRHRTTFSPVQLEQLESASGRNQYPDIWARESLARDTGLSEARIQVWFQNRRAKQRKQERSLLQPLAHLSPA
PROP1 (Homo sapiens, UniProt O75360 56-141), sequence (O75360 56-141): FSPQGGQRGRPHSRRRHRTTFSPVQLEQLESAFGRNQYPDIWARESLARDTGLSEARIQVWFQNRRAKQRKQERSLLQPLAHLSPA
HESX1 (Homo sapiens, UniProt Q9UBX0 95-180), sequence (Q9UBX0 95-180): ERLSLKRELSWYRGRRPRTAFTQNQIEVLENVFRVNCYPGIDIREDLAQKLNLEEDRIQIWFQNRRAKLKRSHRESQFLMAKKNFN
PROP1 (Homo sapiens, UniProt O75360 56-141, R99H), sequence (O75360 56-141 R99H): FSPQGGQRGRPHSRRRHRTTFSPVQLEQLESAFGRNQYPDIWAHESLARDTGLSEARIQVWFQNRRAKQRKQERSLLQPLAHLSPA
HESX1 (Homo sapiens, UniProt Q9UBX0 95-180, P111T), sequence (Q9UBX0 95-180 P111T): as the sequence (Q9UBX0 95-180) above, with P17T counted along it
HESX1 (Homo sapiens, UniProt Q9UBX0 95-180, F115L), sequence (Q9UBX0 95-180 F115L): as the sequence (Q9UBX0 95-180) above, with F21L counted along it
HESX1 (Homo sapiens, UniProt Q9UBX0 95-180, R165K), sequence (Q9UBX0 95-180 R165K): as the sequence (Q9UBX0 95-180) above, with R71K counted along it
HESX1 (Homo sapiens, UniProt Q9UBX0 95-180, R109Q), sequence (Q9UBX0 95-180 R109Q): as the sequence (Q9UBX0 95-180) above, with R15Q counted along it
ALX1 (Homo sapiens, UniProt Q15699 118-204), sequence (Q15699 118-204): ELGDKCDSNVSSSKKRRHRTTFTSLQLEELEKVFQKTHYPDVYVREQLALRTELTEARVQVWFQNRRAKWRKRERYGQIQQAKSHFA
ALX1 (Homo sapiens, UniProt Q15699 118-204, L144R), sequence (Q15699 118-204 L144R): as the sequence (Q15699 118-204) above, with L27R counted along it
ALX3 (Homo sapiens, UniProt O95076 139-225, L168Q), sequence (O95076 139-225 L168Q): as the sequence (O95076 139-225 L168V) above, with V30Q counted along it
ALX1 (Homo sapiens, UniProt Q15699 118-204, L144V), sequence (Q15699 118-204 L144V): as the sequence (Q15699 118-204) above, with L27V counted along it
MSX2 (Homo sapiens, UniProt P35548 130-214, R199I), sequence (P35548 130-214 R199I): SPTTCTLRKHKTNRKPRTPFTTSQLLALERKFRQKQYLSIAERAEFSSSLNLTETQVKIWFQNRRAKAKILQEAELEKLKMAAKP
MSX2 (Homo sapiens, UniProt P35548 130-214, F161Y), sequence (P35548 130-214 F161Y): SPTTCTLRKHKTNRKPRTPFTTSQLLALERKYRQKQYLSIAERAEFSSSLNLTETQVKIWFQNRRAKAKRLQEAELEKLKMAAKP
MSX2 (Homo sapiens, UniProt P35548 130-214), sequence (P35548 130-214): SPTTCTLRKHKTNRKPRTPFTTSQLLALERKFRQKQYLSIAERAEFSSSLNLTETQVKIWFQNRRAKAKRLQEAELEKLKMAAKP

## CTCAATAC
HESX1 [1]
  binding signal: 7.27 upbm affinity estimate (log intensity, higher = more binding, comparable within an allelic series)
HESX1 [2]
  binding signal: 7.48 upbm affinity estimate (log intensity, higher = more binding, comparable within an allelic series)
HESX1 [3]
  binding signal: 7.22 upbm affinity estimate (log intensity, higher = more binding, comparable within an allelic series)
HESX1 [4]
  binding signal: 7.29 upbm affinity estimate (log intensity, higher = more binding, comparable within an allelic series)

## CTGGGCTC
HESX1 [1]
  binding signal: 6.43 upbm affinity estimate (log intensity, higher = more binding, comparable within an allelic series)
HESX1 [2]
  binding signal: 6.41 upbm affinity estimate (log intensity, higher = more binding, comparable within an allelic series)
ALX1 [5]
  binding signal: 6.37 upbm affinity estimate (log intensity, higher = more binding, comparable within an allelic series)
ALX1 [6]
  binding signal: 6.38 upbm affinity estimate (log intensity, higher = more binding, comparable within an allelic series)
HESX1 [3]
  binding signal: 6.43 upbm affinity estimate (log intensity, higher = more binding, comparable within an allelic series)
HESX1 [4]
  binding signal: 6.51 upbm affinity estimate (log intensity, higher = more binding, comparable within an allelic series)
HESX1 [7]
  binding signal: 6.39 upbm affinity estimate (log intensity, higher = more binding, comparable within an allelic series)
ALX1 [8]
  binding signal: 6.38 upbm affinity estimate (log intensity, higher = more binding, comparable within an allelic series)

## CCGAGTCG
HESX1 [1]
  binding signal: 6.6 upbm affinity estimate (log intensity, higher = more binding, comparable within an allelic series)
HESX1 [2]
  binding signal: 6.58 upbm affinity estimate (log intensity, higher = more binding, comparable within an allelic series)
HESX1 [3]
  binding signal: 6.45 upbm affinity estimate (log intensity, higher = more binding, comparable within an allelic series)
HESX1 [4]
  binding signal: 6.56 upbm affinity estimate (log intensity, higher = more binding, comparable within an allelic series)
HESX1 [7]
  binding signal: 6.36 upbm affinity estimate (log intensity, higher = more binding, comparable within an allelic series)

## ACAGCGCG
HESX1 [1]
  binding signal: 6.46 upbm affinity estimate (log intensity, higher = more binding, comparable within an allelic series)
HESX1 [2]
  binding signal: 6.41 upbm affinity estimate (log intensity, higher = more binding, comparable within an allelic series)
HESX1 [3]
  binding signal: 6.49 upbm affinity estimate (log intensity, higher = more binding, comparable within an allelic series)
HESX1 [4]
  binding signal: 6.48 upbm affinity estimate (log intensity, higher = more binding, comparable within an allelic series)
HESX1 [7]
  binding signal: 6.44 upbm affinity estimate (log intensity, higher = more binding, comparable within an allelic series)

## GCAGCGCA
HESX1 [1]
  binding signal: 6.45 upbm affinity estimate (log intensity, higher = more binding, comparable within an allelic series)
HESX1 [2]
  binding signal: 6.27 upbm affinity estimate (log intensity, higher = more binding, comparable within an allelic series)
PROP1 [9]
  binding signal: 6.75 upbm affinity estimate (log intensity, higher = more binding, comparable within an allelic series)
HESX1 [3]
  binding signal: 6.54 upbm affinity estimate (log intensity, higher = more binding, comparable within an allelic series)
PROP1 [10]
  binding signal: 6.76 upbm affinity estimate (log intensity, higher = more binding, comparable within an allelic series)
HESX1 [4]
  binding signal: 6.47 upbm affinity estimate (log intensity, higher = more binding, comparable within an allelic series)
PROP1 [11]
  binding signal: 6.81 upbm affinity estimate (log intensity, higher = more binding, comparable within an allelic series)
HESX1 [7]
  binding signal: 6.53 upbm affinity estimate (log intensity, higher = more binding, comparable within an allelic series)

## AGTAATTG
HESX1 [1]
  binding signal: 11.8 upbm affinity estimate (log intensity, higher = more binding, comparable within an allelic series)
HESX1 [2]
  binding signal: 12 upbm affinity estimate (log intensity, higher = more binding, comparable within an allelic series)
MSX2 [12]
  binding signal: 12.5 upbm affinity estimate (log intensity, higher = more binding, comparable within an allelic series)
ALX1 [5]
  binding signal: 11.4 upbm affinity estimate (log intensity, higher = more binding, comparable within an allelic series)
ALX1 [6]
  binding signal: 10.9 upbm affinity estimate (log intensity, higher = more binding, comparable within an allelic series)
MSX2 [13]
  binding signal: 13.7 upbm affinity estimate (log intensity, higher = more binding, comparable within an allelic series)
HESX1 [3]
  binding signal: 8.47 upbm affinity estimate (log intensity, higher = more binding, comparable within an allelic series)
PROP1 [10]
  binding signal: 11 upbm affinity estimate (log intensity, higher = more binding, comparable within an allelic series)
HESX1 [4]
  binding signal: 10.3 upbm affinity estimate (log intensity, higher = more binding, comparable within an allelic series)
MSX2 [14]
  binding signal: 13.4 upbm affinity estimate (log intensity, higher = more binding, comparable within an allelic series)
HESX1 [7]
  binding signal: 7.48 upbm affinity estimate (log intensity, higher = more binding, comparable within an allelic series)
ALX1 [8]
  binding signal: 12 upbm affinity estimate (log intensity, higher = more binding, comparable within an allelic series)

## CAAGCCGC
HESX1 [1]
  binding signal: 6.58 upbm affinity estimate (log intensity, higher = more binding, comparable within an allelic series)
HESX1 [2]
  binding signal: 6.44 upbm affinity estimate (log intensity, higher = more binding, comparable within an allelic series)
PROP1 [9]
  binding signal: 6.56 upbm affinity estimate (log intensity, higher = more binding, comparable within an allelic series)
HESX1 [3]
  binding signal: 6.54 upbm affinity estimate (log intensity, higher = more binding, comparable within an allelic series)
PROP1 [10]
  binding signal: 6.8 upbm affinity estimate (log intensity, higher = more binding, comparable within an allelic series)
HESX1 [4]
  binding signal: 6.58 upbm affinity estimate (log intensity, higher = more binding, comparable within an allelic series)
PROP1 [11]
  binding signal: 6.57 upbm affinity estimate (log intensity, higher = more binding, comparable within an allelic series)
HESX1 [7]
  binding signal: 6.56 upbm affinity estimate (log intensity, higher = more binding, comparable within an allelic series)

## TGGCGCCA
HESX1 [1]
  binding signal: 6.38 upbm affinity estimate (log intensity, higher = more binding, comparable within an allelic series)
HESX1 [2]
  binding signal: 6.62 upbm affinity estimate (log intensity, higher = more binding, comparable within an allelic series)
HESX1 [3]
  binding signal: 6.34 upbm affinity estimate (log intensity, higher = more binding, comparable within an allelic series)
HESX1 [4]
  binding signal: 6.49 upbm affinity estimate (log intensity, higher = more binding, comparable within an allelic series)
HESX1 [7]
  binding signal: 6.34 upbm affinity estimate (log intensity, higher = more binding, comparable within an allelic series)

## AAGGGCAC
HESX1 [1]
  binding signal: 6.53 upbm affinity estimate (log intensity, higher = more binding, comparable within an allelic series)
HESX1 [2]
  binding signal: 6.41 upbm affinity estimate (log intensity, higher = more binding, comparable within an allelic series)
HESX1 [3]
  binding signal: 6.62 upbm affinity estimate (log intensity, higher = more binding, comparable within an allelic series)
HESX1 [4]
  binding signal: 6.56 upbm affinity estimate (log intensity, higher = more binding, comparable within an allelic series)
HESX1 [7]
  binding signal: 6.62 upbm affinity estimate (log intensity, higher = more binding, comparable within an allelic series)

## CACCCCCC
HESX1 [1]
  binding signal: 6.39 upbm affinity estimate (log intensity, higher = more binding, comparable within an allelic series)
HESX1 [2]
  binding signal: 6.4 upbm affinity estimate (log intensity, higher = more binding, comparable within an allelic series)
PROP1 [9]
  binding signal: 6.46 upbm affinity estimate (log intensity, higher = more binding, comparable within an allelic series)
HESX1 [3]
  binding signal: 6.54 upbm affinity estimate (log intensity, higher = more binding, comparable within an allelic series)
PROP1 [10]
  binding signal: 6.42 upbm affinity estimate (log intensity, higher = more binding, comparable within an allelic series)
ALX3 [15]
  binding signal: 7.45 upbm affinity estimate (log intensity, higher = more binding, comparable within an allelic series)
HESX1 [4]
  binding signal: 6.38 upbm affinity estimate (log intensity, higher = more binding, comparable within an allelic series)
ALX3 [16]
  binding signal: 7.59 upbm affinity estimate (log intensity, higher = more binding, comparable within an allelic series)
PROP1 [11]
  binding signal: 6 upbm affinity estimate (log intensity, higher = more binding, comparable within an allelic series)
HESX1 [7]
  binding signal: 6.45 upbm affinity estimate (log intensity, higher = more binding, comparable within an allelic series)

## GCGTGGCC
HESX1 [1]
  binding signal: 6.46 upbm affinity estimate (log intensity, higher = more binding, comparable within an allelic series)
HESX1 [2]
  binding signal: 6.31 upbm affinity estimate (log intensity, higher = more binding, comparable within an allelic series)
HESX1 [3]
  binding signal: 6.39 upbm affinity estimate (log intensity, higher = more binding, comparable within an allelic series)
HESX1 [4]
  binding signal: 6.37 upbm affinity estimate (log intensity, higher = more binding, comparable within an allelic series)
HESX1 [7]
  binding signal: 6.39 upbm affinity estimate (log intensity, higher = more binding, comparable within an allelic series)

## CTGCCAGC
HESX1 [1]
  binding signal: 6.31 upbm affinity estimate (log intensity, higher = more binding, comparable within an allelic series)
HESX1 [2]
  binding signal: 6.34 upbm affinity estimate (log intensity, higher = more binding, comparable within an allelic series)
HESX1 [3]
  binding signal: 6.43 upbm affinity estimate (log intensity, higher = more binding, comparable within an allelic series)
HESX1 [4]
  binding signal: 6.51 upbm affinity estimate (log intensity, higher = more binding, comparable within an allelic series)
HESX1 [7]
  binding signal: 6.4 upbm affinity estimate (log intensity, higher = more binding, comparable within an allelic series)

## GAAAGGCC
HESX1 [1]
  binding signal: 6.41 upbm affinity estimate (log intensity, higher = more binding, comparable within an allelic series)
HESX1 [2]
  binding signal: 6.39 upbm affinity estimate (log intensity, higher = more binding, comparable within an allelic series)
PROP1 [9]
  binding signal: 6.76 upbm affinity estimate (log intensity, higher = more binding, comparable within an allelic series)
HESX1 [3]
  binding signal: 6.49 upbm affinity estimate (log intensity, higher = more binding, comparable within an allelic series)
PROP1 [10]
  binding signal: 6.79 upbm affinity estimate (log intensity, higher = more binding, comparable within an allelic series)
HESX1 [4]
  binding signal: 6.47 upbm affinity estimate (log intensity, higher = more binding, comparable within an allelic series)
PROP1 [11]
  binding signal: 6.75 upbm affinity estimate (log intensity, higher = more binding, comparable within an allelic series)
HESX1 [7]
  binding signal: 6.63 upbm affinity estimate (log intensity, higher = more binding, comparable within an allelic series)

## CCGCCGAG
HESX1 [1]
  binding signal: 6.43 upbm affinity estimate (log intensity, higher = more binding, comparable within an allelic series)
HESX1 [2]
  binding signal: 6.32 upbm affinity estimate (log intensity, higher = more binding, comparable within an allelic series)
HESX1 [3]
  binding signal: 6.49 upbm affinity estimate (log intensity, higher = more binding, comparable within an allelic series)
HESX1 [4]
  binding signal: 6.43 upbm affinity estimate (log intensity, higher = more binding, comparable within an allelic series)
HESX1 [7]
  binding signal: 6.38 upbm affinity estimate (log intensity, higher = more binding, comparable within an allelic series)

## CTAGGGCC
HESX1 [1]
  binding signal: 6.49 upbm affinity estimate (log intensity, higher = more binding, comparable within an allelic series)
HESX1 [2]
  binding signal: 6.45 upbm affinity estimate (log intensity, higher = more binding, comparable within an allelic series)
HESX1 [3]
  binding signal: 6.47 upbm affinity estimate (log intensity, higher = more binding, comparable within an allelic series)
ALX3 [15]
  binding signal: 7.79 upbm affinity estimate (log intensity, higher = more binding, comparable within an allelic series)
HESX1 [4]
  binding signal: 6.36 upbm affinity estimate (log intensity, higher = more binding, comparable within an allelic series)
ALX3 [16]
  binding signal: 7.77 upbm affinity estimate (log intensity, higher = more binding, comparable within an allelic series)
HESX1 [7]
  binding signal: 6.42 upbm affinity estimate (log intensity, higher = more binding, comparable within an allelic series)

## ACGCCTAC
HESX1 [1]
  binding signal: 6.48 upbm affinity estimate (log intensity, higher = more binding, comparable within an allelic series)
HESX1 [2]
  binding signal: 6.44 upbm affinity estimate (log intensity, higher = more binding, comparable within an allelic series)
HESX1 [3]
  binding signal: 6.44 upbm affinity estimate (log intensity, higher = more binding, comparable within an allelic series)
HESX1 [4]
  binding signal: 6.5 upbm affinity estimate (log intensity, higher = more binding, comparable within an allelic series)
HESX1 [7]
  binding signal: 6.46 upbm affinity estimate (log intensity, higher = more binding, comparable within an allelic series)
